Source: PubChem BioAssay (NCI)
Compounds without any hit were thinned out: in the full panel of roughly 83,000, 20% have a hit.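 Testing used 96-well plates and a 48-hour single-concentration exposure. Example: -40 means 40% of the starting cells died.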 Unmarked numbers belong to inactive results. Calls of active or inactive are those of the source. Rule for the calls: active = growth percent below 10; inactive = the rest.

How the values were obtained:
Test in all cases: NCI-60 one-dose screen, 48 h (100 = growth as untreated, 0 = no growth, -100 = all killed)
Conditions in all cases: 10 µM unless noted
HCT-15 colon = tested on: HCT-15 colon
HT29 colon = tested on: HT29 colon
SNB-75 CNS = tested on: SNB-75 CNS
SNB-19 CNS = tested on: SNB-19 CNS
U251 CNS = tested on: U251 CNS
PC-3 prostate = tested on: PC-3 prostate
SK-MEL-5 melanoma = tested on: SK-MEL-5 melanoma
UACC-62 melanoma = tested on: UACC-62 melanoma
LOX IMVI melanoma = tested on: LOX IMVI melanoma
SK-MEL-28 melanoma = tested on: SK-MEL-28 melanoma
EKVX NSCLC = tested on: EKVX NSCLC
SN12C renal = tested on: SN12C renal
UO-31 renal = tested on: UO-31 renal
TK-10 renal = tested on: TK-10 renal
ACHN renal = tested on: ACHN renal
CAKI-1 renal = tested on: CAKI-1 renal
A498 renal = tested on: A498 renal
CCRF-CEM leukemia = tested on: CCRF-CEM leukemia
MOLT-4 leukemia = tested on: MOLT-4 leukemia

SMILES | growth (HCT-15 colon) | growth (HT29 colon) | growth (SNB-75 CNS) | growth (SNB-19 CNS) | growth (U251 CNS) | growth (PC-3 prostate) | growth (SK-MEL-5 melanoma) | growth (UACC-62 melanoma) | growth (LOX IMVI melanoma) | growth (SK-MEL-28 melanoma) | growth (EKVX NSCLC) | growth (SN12C renal) | growth (UO-31 renal) | growth (TK-10 renal) | growth (ACHN renal) | growth (CAKI-1 renal) | growth (A498 renal) | growth (CCRF-CEM leukemia) | growth (MOLT-4 leukemia)
O=C(NOCCO)c1ccc2cncn2c1Nc1ccc(I)cc1F | 66.7% | 9.38% (active) | 81.1% | 57.8% | 40.4% | 81% | 47% | 3.07% (active) | 19.9% | 3.91% (active) | 54.6% | 68.1% | 37.2% | 57.2% | 59.9% | 41% | -11% (active) | 77.1% | 85%
CC/C(=C(/c1ccc(Cl)cc1)c1ccc(OCCN2CCCCC2)cc1)c1ccc(Cl)cc1 | 57.1% | 23% | 85.7% | 85.7% | 62.3% | 63.7% | 86.9% | 97% | 82.2% | 98.5% | 57.4% | 76.5% | 58.8% | 90.8% | 91.2% | 74.4% | 94% | 50.6% | 69.2%
C[C@@H](NC(=O)c1ncnc(N)c1Cl)c1ncc(C(=O)Nc2cc(C(F)(F)F)c(Cl)cn2)s1 | 86.4% | 20.1% | 103% | 94.7% | 75.9% | 93.7% | 51.2% | -0.831% (active) | 36.5% | 9.63% (active) | 101% | 82.6% | 52.8% | 77.4% | 74.5% | 74.2% | 59.6% | 78.5% | 70.8%
Cc1cc(C(O)CN(C)C)cc2c1ccc1cc(C(C)C)ccc12 (centres undefined) | -38.7% (active) | -65.1% (active) | -63.5% (active) | 59% | -48.8% (active) | 48.6% | -93.1% (active) | -81.2% (active) | -100% (active) | -100% (active) | 84.5% | 62.6% | 26.4% | -62.1% (active) | -28.6% (active) | 8.02% (active) | 76.8% | 3.14% (active) | -29.5% (active)
CCN1CCN(Cc2ccc(-c3cc4c(N[C@H](C)c5ccccc5)ncnc4[nH]3)cc2)CC1 | 50.1% | 4.82% (active) | 75.1% | 46.2% | 56.8% | 41.3% | 59.8% | 7.59% (active) | 13.5% | 16.7% | 41.8% | 25% | 13.5% | 2.14% (active) | 9.72% (active) | 21.7% | 25.4% | 25.4% | 37.8%
CCN(CC)CCNC(=O)c1c(C)[nH]c(/C=C2\C(=O)Nc3ccc(F)cc32)c1C | 11% | -53.9% (active) | 18.2% | 9.51% (active) | -79.3% (active) | 21.6% | -98% (active) | -63.6% (active) | -81.9% (active) | -69.1% (active) | 17.8% | 26% | 7.88% (active) | 27.1% | -12.8% (active) | 17.5% | 47.4% | 7.54% (active) | 17%
COc1ccc(C(=O)N2c3ccccc3Sc3ccccc32)c(F)c1 | 27.3% | 5.07% (active) | -11.3% (active) | 35.8% | 33.6% | 29.8% | 15.7% | 22.6% | 40.3% | 58.9% | 44% | 60.8% | 49.2% | 44.5% | 48.4% | 45.3% | 2.13% (active) | 17% | 27.1%
CNC(=O)CN1CCC(Oc2cc3c(Nc4cccc(Cl)c4F)ncnc3cc2OC)CC1 | 66.8% | 36.8% | 20.9% | 70.3% | 80.4% | 65.7% | 77.2% | 86.8% | 37.7% | 91.7% | 32.1% | 42.7% | 26.3% | 1.03% (active) | 8.22% (active) | 10.6% | 44.2% | 64.7% | 51.7%
CO[C@@H](C(=O)N1Cc2[nH]nc(NC(=O)c3ccc(N4CCN(C)CC4)cc3)c2C1)c1ccccc1 | 74.2% | -34.7% (active) | -85.5% (active) | 28.3% | 16% | 26.5% | -20.5% (active) | 30.6% | -89% (active) | 45.5% | 59.3% | 26.8% | 50.7% | 9.33% (active) | 41.9% | 17.3% | -37% (active) | 51.5% | 31%
COc1cccc(NC(=O)Nc2ccc(Nc3ncnc4sc5c(c34)CCN(C(=O)CCl)C5)cc2)c1 | 118% | 90.2% | 86.4% | 102% | 95.5% | 90.7% | 106% | 94.8% | 94.1% | 117% | 109% | 96.3% | 66.6% | 122% | 88.7% | 94.2% | 93.1% | 88.4% | 92.8%
Cc1c(Cn2c(C)nc3c(C(=O)O)cc(N4CCOCC4)cc32)cccc1C(F)(F)F | 44.5% | 69.5% | 61.3% | 118% | 104% | 68.2% | 104% | 65.5% | 101% | 80.9% | 101% | 95.7% | 47% | 84.1% | 77.1% | 91.7% | -17% (active) | 79.6% | 60.2%
COCCN1CCN(Cc2ccc(-c3n[nH]c4c3C(=O)c3c(NC(=O)NN5CCOCC5)cccc3-4)cc2)CC1 | -13.6% (active) | -22.3% (active) | -37.6% (active) | 2.99% (active) | 1.69% (active) | 3.15% (active) | -23.8% (active) | -44.9% (active) | -77.2% (active) | -39.7% (active) | -3.26% (active) | 7.64% (active) | -14.2% (active) | -30.9% (active) | 3.84% (active) | -18.3% (active) | -22% (active) | -15.3% (active) | -15% (active)
C=CC(=O)Nc1cc(Nc2nccc(-c3cn(C)c4ccccc34)n2)c(OC)cc1N(C)CCN(C)C | -63.9% (active) | -61.2% (active) | -6.88% (active) | -7.94% (active) | -72.7% (active) | -52.6% (active) | -96.5% (active) | -68.8% (active) | -84.6% (active) | -87.2% (active) | -46.2% (active) | -59.3% (active) | -83.2% (active) | -17.1% (active) | -95.4% (active) | -86.4% (active) | -58.3% (active) | -17.1% (active) | -52.7% (active)
CCCCCCCC12Cc3ccccc3C1=Nc1c(c3ccccc3n1C)C2=O (centres undefined) | 91.7% | 58.8% | 89.2% | 95% | 88.5% | 78.2% | 90.8% | 74.8% | 87.8% | 113% | 98.8% | 92.1% | 57.5% | 102% | 93.3% | 79.7% | 86.4% | 83.6% | 78.3%
CC[C@H](CO)Nc1nc(NCc2ccccc2)c2ncn(C(C)C)c2n1 | 53.4% | 54% | 57.4% | 67.9% | 62.5% | 70.8% | 66.5% | 46.8% | 51.1% | 55.5% | 72.3% | 73.4% | 55.4% | 92.4% | 46.8% | 48% | 71.3% | 65.9% | 49.6%
CCCS(=O)(=O)Nc1ccc(F)c(C(=O)c2c[nH]c3ncc(-c4ccc(Cl)cc4)cc23)c1F | 28.4% | 4.44% (active) | 8.13% (active) | 40.4% | 18.5% | 21.8% | 15.9% | -22.6% (active) | 16.5% | 1.65% (active) | 43.1% | 49.6% | 19.5% | 23.8% | 24.4% | 12.1% | -1.82% (active) | 26.9% | 15.6%
